PubChem BioAssay AID602261 (Sanford-Burnham Center for Chemical Genomics, 2012)
The campaign covered roughly 360,000 compounds. About 2,400 (0.67%) were called active. The sample holds actives, similar compounds and a random draw of the others, so the mix is not that of the screen.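 The calls were made as follows: active = compounds whose normalised, plate-corrected inhibition of enzyme fluorescence in the single-dose primary screen is 50% or more; inactive = the rest.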

target: Fatty acid synthase (Homo sapiens) (UniProt P49327); assay: inhibition of human FAS-TE enzyme activity – biochemical, fluorescence intensity, uHTS, primary screen (AID 602261); settings: recombinant FAS-TE, OMFH fluorogenic substrate, fluorescence endpoint; at 15 µM; hits give high values;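 also: 0% = DMSO with enzyme and 100% = substrate without enzyme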
Sequence (P49327 whole entry, looked up): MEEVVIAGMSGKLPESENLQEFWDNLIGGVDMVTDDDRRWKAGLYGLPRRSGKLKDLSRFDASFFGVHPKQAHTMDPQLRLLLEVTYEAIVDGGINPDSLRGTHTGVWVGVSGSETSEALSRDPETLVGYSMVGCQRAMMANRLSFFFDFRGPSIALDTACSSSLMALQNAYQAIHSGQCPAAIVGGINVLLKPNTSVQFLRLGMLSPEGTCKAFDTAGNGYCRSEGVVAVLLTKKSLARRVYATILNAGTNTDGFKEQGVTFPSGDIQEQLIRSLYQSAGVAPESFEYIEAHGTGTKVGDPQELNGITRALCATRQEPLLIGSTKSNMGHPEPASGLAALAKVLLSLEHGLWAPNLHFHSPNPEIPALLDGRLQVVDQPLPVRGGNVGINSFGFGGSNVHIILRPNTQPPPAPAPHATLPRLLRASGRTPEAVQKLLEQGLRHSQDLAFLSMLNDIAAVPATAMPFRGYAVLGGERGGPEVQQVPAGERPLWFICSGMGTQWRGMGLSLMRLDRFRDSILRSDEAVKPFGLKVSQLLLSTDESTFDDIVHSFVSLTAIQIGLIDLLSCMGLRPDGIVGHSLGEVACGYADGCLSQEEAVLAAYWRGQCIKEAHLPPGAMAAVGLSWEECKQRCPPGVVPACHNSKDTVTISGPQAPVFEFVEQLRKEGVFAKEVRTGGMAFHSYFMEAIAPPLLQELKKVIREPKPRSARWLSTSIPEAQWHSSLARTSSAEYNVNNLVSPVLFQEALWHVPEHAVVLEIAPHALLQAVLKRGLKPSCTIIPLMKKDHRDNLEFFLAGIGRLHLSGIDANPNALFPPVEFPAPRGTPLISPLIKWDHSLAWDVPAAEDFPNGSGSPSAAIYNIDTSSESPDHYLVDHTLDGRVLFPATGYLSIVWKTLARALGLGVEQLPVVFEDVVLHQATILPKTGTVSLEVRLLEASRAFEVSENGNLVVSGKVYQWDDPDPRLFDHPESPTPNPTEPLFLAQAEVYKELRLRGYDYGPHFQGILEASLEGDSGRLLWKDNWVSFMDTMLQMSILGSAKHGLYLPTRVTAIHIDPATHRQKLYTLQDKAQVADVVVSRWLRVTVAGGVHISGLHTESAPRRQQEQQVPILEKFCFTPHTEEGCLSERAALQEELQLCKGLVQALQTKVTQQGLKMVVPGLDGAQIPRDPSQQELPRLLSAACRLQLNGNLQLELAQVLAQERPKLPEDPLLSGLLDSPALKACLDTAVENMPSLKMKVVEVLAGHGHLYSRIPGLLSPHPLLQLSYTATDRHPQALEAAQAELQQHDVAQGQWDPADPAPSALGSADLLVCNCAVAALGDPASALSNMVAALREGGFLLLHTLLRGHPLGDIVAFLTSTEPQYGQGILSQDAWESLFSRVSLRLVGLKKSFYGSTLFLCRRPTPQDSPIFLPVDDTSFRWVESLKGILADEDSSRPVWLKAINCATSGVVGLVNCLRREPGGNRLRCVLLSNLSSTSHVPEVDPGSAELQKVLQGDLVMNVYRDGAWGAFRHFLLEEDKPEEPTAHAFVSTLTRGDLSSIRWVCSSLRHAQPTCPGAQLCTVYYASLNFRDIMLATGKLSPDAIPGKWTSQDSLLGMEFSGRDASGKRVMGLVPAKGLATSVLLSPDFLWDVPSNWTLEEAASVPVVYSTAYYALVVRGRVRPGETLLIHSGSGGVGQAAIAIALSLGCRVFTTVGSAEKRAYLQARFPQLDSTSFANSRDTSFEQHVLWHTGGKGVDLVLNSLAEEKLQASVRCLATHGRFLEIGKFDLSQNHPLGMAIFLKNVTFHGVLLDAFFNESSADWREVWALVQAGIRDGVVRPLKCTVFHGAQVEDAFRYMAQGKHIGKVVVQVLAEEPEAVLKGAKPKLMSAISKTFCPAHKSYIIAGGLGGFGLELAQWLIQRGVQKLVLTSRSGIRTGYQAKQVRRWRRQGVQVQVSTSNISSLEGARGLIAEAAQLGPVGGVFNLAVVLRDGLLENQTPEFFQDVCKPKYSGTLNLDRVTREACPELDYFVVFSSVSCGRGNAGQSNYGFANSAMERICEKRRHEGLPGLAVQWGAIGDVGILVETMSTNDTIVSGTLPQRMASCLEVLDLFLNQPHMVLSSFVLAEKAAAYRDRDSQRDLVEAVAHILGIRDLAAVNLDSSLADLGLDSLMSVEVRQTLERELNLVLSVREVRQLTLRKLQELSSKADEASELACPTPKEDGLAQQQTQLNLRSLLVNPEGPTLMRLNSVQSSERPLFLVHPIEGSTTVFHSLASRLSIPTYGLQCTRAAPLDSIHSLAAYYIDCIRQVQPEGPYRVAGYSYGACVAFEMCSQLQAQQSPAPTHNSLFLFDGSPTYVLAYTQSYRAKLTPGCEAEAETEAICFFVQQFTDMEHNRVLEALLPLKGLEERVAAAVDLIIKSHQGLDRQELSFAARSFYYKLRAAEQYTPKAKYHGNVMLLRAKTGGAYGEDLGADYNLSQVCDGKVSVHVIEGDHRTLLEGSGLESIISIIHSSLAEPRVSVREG

Compound | inhibition
COc1cccc(-n2nc(C(=O)N3CCN(Cc4ccccc4)CC3)c3ccccc3c2=O)c1 | 3.5% (inactive)
CN(C(=O)c1ccc(NC(=O)Cc2cccc(NC(=O)C3CCN(C(=O)c4ccccc4)CC3)c2)cc1)C1CC1 | -9.5% (inactive)
Cc1ccc(S(=O)(=O)N2C[C@@H](C)[C@]3(C2)[C@H](O)[C@H](OC(=O)NCc2ccccc2)C[C@H]2C(=O)N(c4ccccc4)C(=O)[C@H]23)cc1 | 18.7% (inactive)
O=C(c1ccc2c(c1)C(=O)N(c1ccc(Cl)cc1)C2=O)N1CCN(c2ccccn2)CC1 | -5.5% (inactive)
CCCCNC(=O)CCn1c(=O)c2ccccc2n(Cc2cc(C)ccc2C)c1=O | -13.3% (inactive)
CN(C)CCNc1ccc(-c2n[nH]c(=O)c3ccccc23)cc1[N+](=O)[O-] | -2.9% (inactive)
O=S(=O)(NCCCCCCNS(=O)(=O)c1c(F)cccc1F)c1ccc2c(c1)OCCO2 | 3.8% (inactive)
Cc1ccc([C@@H]2CC(=O)[C@@H]3CN(S(=O)(=O)c4ccc(C)cc4)[C@H](c4ccccc4F)C[C@@H]3N2S(=O)(=O)c2ccc(Cl)cc2)cc1 | 12.3% (inactive)
Cn1cc(S(=O)(=O)N2CCC(Cc3ccccc3)CC2)c(=O)n(C)c1=O | -7.6% (inactive)
O=C(CC(c1ccccc1)c1ccccc1)NCC(O)c1ccc([N+](=O)[O-])cc1 (stereo unspecified) | 50.4% (active)
Cc1ccc(NC(=O)[C@H](Cc2ccccc2)NC(=O)CC[C@H]2O[C@@H](n3ccc(=O)[nH]c3=O)[C@H](O)[C@@H]2O)cc1C | -9.9% (inactive)
O=C(CN1CCCCC1)N1c2ccccc2Sc2ccc(C(F)(F)F)cc21 | 11.9% (inactive)
O=[N+]([O-])c1ccc(CN2CC(N3CC=CC3)CS2(=O)=O)cc1 (stereo unspecified) | -9.2% (inactive)
COc1cccc(C2CC(c3ccccc3)=NN2S(=O)(=O)c2ccccc2)c1OC (stereo unspecified) | 20% (inactive)
COc1ccccc1C(=O)NC(CCSC)C(=O)NNC(=O)c1ccccc1C (stereo unspecified) | -1.2% (inactive)
CNC(=O)/C(=C\C=C\c1ccccc1)NC(=O)c1ccc([N+](=O)[O-])cc1 | 88.8% (active)
COC(=O)[C@@H](NC(=O)NCc1cccc(OC)c1)C(C)C | -7.7% (inactive)
CCN1C(=O)[C@H]2[C@@H](c3ccc(C)cc3)N3C(=O)N(c4cccc(Br)c4)C(=O)[C@@]3(CC)[C@H]2C1=O | -1.3% (inactive)
CC1(C(=O)NS(=O)(=O)c2ccc(C#N)cc2)CCN1C(=O)c1ccc(C2CCCCC2)cc1 (stereo unspecified) | 62.6% (active)
O=C(CNC(=O)OCc1ccccc1)NC1CCCCNC1=O (stereo unspecified) | -2.6% (inactive)
CCN1C(=O)[C@H]2[C@@H](c3ccc(SC4CCCCC4)c(OC)c3)N[C@@](Cc3ccccc3)(C(=O)OC)[C@H]2C1=O | 63.1% (active)
CCc1nc2c(OCc3ccc(Cl)cc3Cl)cccn2c1N(C)C(=O)C(C)C | 9.4% (inactive)
O=S(=O)(c1ccc(Cl)cc1)c1nc(-c2ccco2)oc1N1CCCCC1 | 17.9% (inactive)

Compound | inhibition
Cc1cccc(OCC(=O)OCC(=O)Nc2ccc(Cl)cn2)c1 | -6.1% (inactive)
Cc1ccc(Oc2cc(NC(=O)CCCn3nc(C)c([N+](=O)[O-])c3C)cc([N+](=O)[O-])c2)cc1 | 30.9% (inactive)
CC(=O)c1sc(N/N=C/c2ccc(C(C)C)cc2)nc1C | 58.4% (active)
Cc1ccc(C)c(S(=O)(=O)Nc2cccc(-n3cnnn3)c2)c1 | 4.5% (inactive)
COc1ccc(C2Nc3ccccc3C(=O)N2Cc2ccccc2)cc1Cn1nnc2ccccc21 (stereo unspecified) | 35.8% (inactive)
Cc1ccc(C(=O)N/C(=C/C=C/c2ccccc2)C(=O)NCc2ccco2)cc1 | 10.2% (inactive)
CCN(CC)c1ccc(S(=O)(=O)N2CCOCC2)cc1NC(=O)CSc1cccc[n+]1[O-] | -33.9% (inactive)
CCc1ccc([C@@H]2CC(=O)[C@@H]3CN(S(=O)(=O)c4ccc(C)cc4)[C@H](c4ccc(Cl)cc4)C[C@@H]3N2S(=O)(=O)c2ccc(C)cc2)cc1 | 12.7% (inactive)
Cc1cc(C)c(C2C3=C(Nc4c2c(C)nn4-c2ccccn2)c2ccccc2C3=O)c(C)c1 (stereo unspecified) | 68.9% (active)
CC(=O)c1sc(NC(=O)C2=NN(c3ccccc3)C(=O)CC2)nc1C | -6.4% (inactive)
CCCCN1C(=O)CCC(C(=O)O)C1c1ccc(OC)cc1 (stereo unspecified) | -7.9% (inactive)
COc1ccc(NS(=O)(=O)c2cc(NC(=O)C3CCCCC3)ccc2N2CCOCC2)cc1 | 10.3% (inactive)
COc1cccc(NC(=O)C2c3cc(OC)c(OC)cc3C(=O)N(C)C2c2cccnc2)c1 (stereo unspecified) | -9.1% (inactive)
CCOC(=O)Cn1nnnc1C | -1.8% (inactive)
CCN1CCN(c2nc(Nc3cc(OC)ccc3OC)nc(Nc3cc(OC)ccc3OC)n2)CC1 | 32.9% (inactive)
CCCCCCCCCCCCN1[C@@H](CC(C)=O)c2cc(F)cc(F)c2S1(=O)=O | 57.7% (active)
COc1ccccc1C1CCN(C(=S)Nc2ccc(Br)cc2)CC1 | 31% (inactive)
CCOC(=O)[C@H]1[C@H]2COc3ccc(OC)cc3[C@@H]2N2C(=O)c3ccc(F)cc3NC(=O)[C@@]12C | -4.6% (inactive)
Cc1sc2nc(SCCO)n(-c3ccccc3)c(=O)c2c1C | -4.5% (inactive)
O=S(=O)(c1ccc(F)cc1)n1ccc(-c2cnc(-c3ccccc3)s2)n1 | 67.2% (active)
CN(C)c1ccc(S(=O)(=O)NCC(=O)NCC2CCCCC2)cc1[N+](=O)[O-] | 5.2% (inactive)
CCc1nnc(NS(=O)(=O)c2ccc(NC(=O)c3cccc(OC(F)(F)C(F)F)c3)cc2)s1 | 15.6% (inactive)
O=C(Nc1ccc(C(F)(F)F)cc1)c1cccc(-n2cnnn2)c1 | 64.5% (active)

Compound | inhibition
COc1ccc(OC)c(NC(=O)c2cc(-c3cc(F)ccc3OCC3CCCO3)n[nH]2)c1 (stereo unspecified) | 22.4% (inactive)
COC(=O)c1cccc(N2C(=O)C3C4C=CC(CC4)C3C2=O)c1 (stereo unspecified) | -6.4% (inactive)
CCOc1ccccc1N(CC(=O)NC1CCCCC1)C(=O)CCCC(=O)Nc1ccccn1 | -7.1% (inactive)
CCC1CCCCN1CCCNC(=O)c1cc2c(Cl)nc3ccccc3c2s1 (stereo unspecified) | -5.7% (inactive)
O=C(COC(=O)c1ccccc1Cl)NC1CCCCCCC1 | 8.2% (inactive)
O=C(NCCO)c1cccc(-c2cccc3nccn23)c1 | -6.3% (inactive)
CCOC(=O)N1CCN(S(=O)(=O)N2CCCC(C(=O)NCCCN3CCC(C)CC3)C2)CC1 (stereo unspecified) | -9% (inactive)
Cc1cccc(NC(=O)c2cc([N+](=O)[O-])ccc2N2CCN(C)CC2)c1 | 56.8% (active)
COCCNC(=O)CSc1nc2c(n1-c1ccccc1)CCCC2 | -7.1% (inactive)
Cc1cc(C(=O)OCC(=O)Nc2ccccc2Cl)c(C)o1 | 7.5% (inactive)
CC1CCN(c2ccc(C(=O)NCc3ccc4c(c3)OCO4)cc2[N+](=O)[O-])CC1 | 13.7% (inactive)
CC1(C(=O)NS(=O)(=O)c2ccc(C#N)cc2)CCN1C(=O)CC1CCCC1 (stereo unspecified) | 4.2% (inactive)
C=CCSc1nsc(NC(=O)Nc2cccc(C(C)=O)c2)n1 | 3.9% (inactive)
C#CCN(C[C@@H]1[C@@H](OC(=O)NC2CC2)[C@@H](OC(=O)NC2CC2)Cn2c(=O)ccc(=O)n21)S(=O)(=O)c1ccc(C)cc1 | -8% (inactive)
COc1ccc(C(C)=O)cc1COC(=O)Cn1cnc2ccccc2c1=O | -2.7% (inactive)
COc1cc(/C=C(/NC(=O)c2ccccc2)C(=O)Nc2cccc(O)c2)c([N+](=O)[O-])cc1OC | -3.8% (inactive)
CCC1OC(c2ccc([N+](=O)[O-])cc2)=Nc2ccccc21 (stereo unspecified) | 14.7% (inactive)
COCCSc1nnc(NC(=O)c2cc(OC)c(OC)cc2[N+](=O)[O-])s1 | -10.4% (inactive)
CCc1ccc(C(=O)OCC(=O)Nc2cccc(S(=O)(=O)NC3=NCCCCC3)c2)cc1 | 1.8% (inactive)
Cc1ccc(NC(=O)C(=O)NCC2CCN(C(=O)c3cccc([N+](=O)[O-])c3)CC2)cc1 | 0.8% (inactive)
COc1ccc(C2=NN(C(=O)CSc3nc(=O)n4ccc(C)cc4n3)C(c3ccc(C)cc3)C2)cc1 (stereo unspecified) | 81.4% (active)
O=C(NCc1ccc2c(c1)OCO2)c1cc([N+](=O)[O-])ccc1N1CCOCC1 | 51.7% (active)
O=S1(=O)C[C@@H](N2CCN(CCO)CC2)[C@H](COCc2ccccc2)N1 | -9.7% (inactive)

Compound | inhibition
COc1ccc(CNC(=O)C(=O)NCC2OCCN2C(=O)c2ccc(OC)cc2)cc1 (stereo unspecified) | -1.4% (inactive)
COc1cc(C2C(C(=O)c3cccs3)=C(O)C(=O)N2CCN2CCOCC2)ccc1OCCC(C)C (stereo unspecified) | 0.8% (inactive)
CCC1CCC/C1=N\NC(=O)c1ccc(Cl)cc1 (stereo unspecified) | -4.6% (inactive)
CCN(c1ccccc1)S(=O)(=O)c1ccc(C(=O)Nc2ccccc2OC)cc1 | 19.5% (inactive)
O=S(=O)(c1ccc(F)cc1)N1CC=C(c2ccccc2)CC1 | 27.5% (inactive)
COc1cc(/C=C(/NC(=O)c2ccc(Cl)cc2Cl)C(=O)O)cc(OC)c1OC | 0.9% (inactive)
Cc1ccc2c(c1)NC(=O)[C@@]1(C)[C@@H](c3ccccc3)[C@H]3COc4ccc(Cl)cc4[C@@H]3N1C2=O | 15.6% (inactive)
CCOc1cc(-c2nc3cc(C)ccn3c2NCC2CCCO2)ccc1O (stereo unspecified) | -4.4% (inactive)
Cc1ccc(C(=O)C(=S)N2CCOCC2)cc1 | -7.7% (inactive)
Cc1ccccc1CSc1nnc(-c2ccccn2)n1N | -5.3% (inactive)
CCOC(=O)c1cnn2c(SC)ncnc12 | -6.9% (inactive)
O=C(CN1CCC(NC(=O)Nc2ccccc2)CC1)Nc1cccc([N+](=O)[O-])c1 | 1.8% (inactive)
Cc1ccc(S(=O)(=O)N2CC[C@H]3[C@@H](C2)C(=O)C[C@@H](c2ccccc2)N3S(=O)(=O)c2ccc(C)cc2)cc1 | 79.6% (active)
Cc1cccc(N=C2NC(=O)/C(=C/c3cn(C)c4ccccc34)S2)c1 | 52.4% (active)
O=C1OCCN1C(=O)[C@H]1[C@H](c2ccc(Cl)cc2)C(c2cccc(Cl)c2)=NN1c1ccc(Br)cc1 | 67.3% (active)
O=C(NC1=NCCS1)c1ccc(Cl)s1 | -11.9% (inactive)
COc1ccc2c(CC(=O)NNC(=O)c3ccccc3F)coc2c1 | -5% (inactive)
COc1ccc(C2CC(c3ccccc3)=NN2C(=O)CSc2nccc(=O)[nH]2)cc1 (stereo unspecified) | -5.6% (inactive)
COc1ccc(NS(=O)(=O)c2cc(NC(=O)/C=C/c3cc(OC)c(OC)c(OC)c3)ccc2N2CCCCC2)cc1 | 50.6% (active)
CCCN1Cc2cccc(C(=O)NCc3ccccc3)c2C1=O | -0.8% (inactive)
COCCNC(=O)CCCn1c(=O)c2ccccc2n(Cc2cccc([N+](=O)[O-])c2)c1=O | 55.7% (active)
CC1(C)OC(=O)N2CCc3ccccc3C21C (stereo unspecified) | -4.7% (inactive)
